Source: PubChem
FLuc inh: Firefly luciferase inhibition profiling of diverse chemical library using quantitative high-throughput screening; AID 1347043, 2019; 76,000 tested, 2.5% active; purified P. pyralis luciferase, luminescence, biochemical; Potency, µM (top dose mostly 115 µM), usual class: inhibitors; note: potency is the fitted concentration of half-maximal effect; nearly all actives have a fitted effect of over 65% in size
Target sequence (P08659 whole entry, looked up): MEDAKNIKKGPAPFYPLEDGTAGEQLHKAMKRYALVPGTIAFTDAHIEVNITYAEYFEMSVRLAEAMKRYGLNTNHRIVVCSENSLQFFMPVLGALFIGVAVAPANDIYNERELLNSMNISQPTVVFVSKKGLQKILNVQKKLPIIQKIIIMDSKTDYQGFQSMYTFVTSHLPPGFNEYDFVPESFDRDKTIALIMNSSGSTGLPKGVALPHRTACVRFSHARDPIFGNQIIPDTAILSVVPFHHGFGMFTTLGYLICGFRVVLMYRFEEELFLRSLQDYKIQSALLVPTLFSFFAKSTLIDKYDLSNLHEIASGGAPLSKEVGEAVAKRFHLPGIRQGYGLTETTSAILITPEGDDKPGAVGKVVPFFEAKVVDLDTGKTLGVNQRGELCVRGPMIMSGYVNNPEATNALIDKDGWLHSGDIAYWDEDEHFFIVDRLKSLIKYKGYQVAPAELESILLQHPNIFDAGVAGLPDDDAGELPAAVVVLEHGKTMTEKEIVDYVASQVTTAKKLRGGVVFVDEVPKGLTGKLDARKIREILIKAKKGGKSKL
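Purified P. pyralis luciferase (10nM final) in 50mM Tris acetate pH 7.5, 10mM Mg acetate, 0.01% Tween-20, 0.05% BSA with 10uM D-luciferin and 10uM ATP. Compounds titrated qHTS. Luminescence imaged on CCD.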
SNCA expr inhib: Primary qHTS assay for inhibitors of alpha-synuclein gene (SNCA) expression; HEK-293 SNCA-luciferase knock-in, luminescence, 24 h; Potency, µM (highest dose often 57.2 µM), inactives show top-dose activity change, negative = inhibition, usual class: inhibitors; 140,000 tested, 0.17% active;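 note: potency is the fitted concentration of half-maximal effect; plate controls were DMSO cells for no effect and cell-free wells for full effect; nearly all actives have a fitted effect of over 45% in size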
IP6K1 inhibitor: Primary qHTS assay for small molecule inhibitors of Inositol hexaphosphate kinase 1 (IP6K1). Inositol hexakisphosphate kinase 1 (Homo sapiens), Q92551. activity change, % (series mostly up to about 58 µM). 140,000 tested, 0.81% active. IP6K1 kinase, ADP-Glo luminescence, 2 h; stronger effect = lower value; in the data active = activity change below about -25%
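ADP-Glo luminescence measures ADP made by human IP6K1 during a 2 h RT reaction with ATP/IP6 (mix at 1.3 mM/130 uM); top library doses 57.5 and 19.1 uM final.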
NIH3T3 tox: Cytotoxic Profiling in NIH 3T3 Cell Line of Diverse Libraries Using Quantitative High-Throughput Screening; NIH 3T3 viability, CellTiter-Glo ATP luminescence, 48-72 h; Potency, µM (highest dose often 96.7 µM), for the others: at the top dose activity change, negative = cytotoxicity, most hits filed as inhibitors; 94,000 tested, 4.3% active; AID 1345082, 2018; note: potency is the fitted concentration of half-maximal effect; nearly all actives have a fitted effect of over 55% in size
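Luminescent ATP readout (CellTiter-Glo, 10 min RT) after 48 or 72 hr compound exposure of NIH 3T3 cells seeded at 400 cells/well in 1536-well format; quantitative HTS.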
SNCA viab count: GF-AFC viability counterscreen for inhibitors of alpha-synuclein gene (SNCA) expression. HEK-293-SNCA-luc viability, GF-AFC fluorescence, 24 h. Potency, µM (highest dose often 57.1 µM), for inactives: at the highest dose activity change, negative = cytotoxicity, usual class: cytotoxic. 150,000 tested, 0.12% active;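 note: potency is the fitted concentration of half-maximal effect; 0% = DMSO-treated cells and -100% = medium-only wells without cells; nearly all actives have a fitted effect of over 30% in size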
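HEK-293-SNCA-luc cells (1500/well) plated 24 h, then exposed 24 h to a dilution series; GF-AFC added 30 min at 37C, fluorescence 405/540 nm; normalised to medium-only and DMSO wells, Hill fit.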
HEK293 tox: Cytotoxic Profiling in HEK 293 Cell Line of Diverse Libraries Using Quantitative High-Throughput Screening. HEK 293 viability, ATP luminescence (CellTiter-Glo), 48-72 h. Potency, µM (top dose mostly 115 µM), inactives show at the highest dose activity change, negative = cytotoxicity, most hits filed as inhibitors. 94,000 tested, 6.6% active. AID 1345083, 2018; note: potency is the fitted concentration of half-maximal effect; nearly all actives have a fitted effect of over 60% in size
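HEK 293 seeded at 250 cells/well receive compound via pintool. After 48 or 72 hr at 37 degree Celsius, 5% CO2 and 95% humidity, CellTiter-Glo is dispensed and luminescence read following 10 min at room temperature.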
IP6K1 conf: Confirmatory qHTS assay for small molecule inhibitors of Inositol hexaphosphate kinase 1 (IP6K1); AID 1645852, 2021; recombinant IP6K1 kinase, ADP-Glo luminescence, 2 h; 1,200 tested, 13% active; shares compounds with IP6K1 inhibitor; Potency, µM (doses to about 49 µM), for inactives: top-dose activity change, negative = inhibition, hits mostly inhibitors; note: potency is the fitted concentration of half-maximal effect; nearly all actives have a fitted effect of over 65% in size
The depositor's hits bear a star; i = inactive; ? = inconclusive; . = no result shown; ! = a repeat was not active; [ ] = remark or other dose. Most compounds without a hit are left out; they make up all but 7.3% or so of the library. Unless noted, calls come from the whole dose curve; as a rule, active = well fitted curve in the direction sought with a large enough effect; inconclusive = small, poorly fitted or top-dose-only effect, or another doubt; inactive = no such curve, though single readings can be large; an effect the other way counts as inactive or inconclusive. Unless noted, % is set by controls: 0 for no effect and ±100 for the full control effect.

SMILES	FLuc inh	SNCA expr inhib	IP6K1 inhibitor	NIH3T3 tox	SNCA viab count	HEK293 tox	IP6K1 conf
CC1=C(C(=O)OC2CCCCC2)C(c2ccc([N+](=O)[O-])cc2)C2=C(CC(C)(C)CC2=O)N1 (centres undefined)	.	.	-36.2*	.	-4.2%	.	-23.6%
c1ccc(-c2ccnc(NCCOc3cccc4cccnc34)n2)nc1	i	123.5%	-30.6*	?	-28.9%	?	-14.3%
COCCNC(=O)[C@@H]1C[C@@H](O)CN1C1CCN(C(=O)C(C)C)CC1	i	-5.2%	4.8	1.3%	10.1%	1.9%	.
CCNC(=O)CCc1c(C)nn(-c2ccccc2)c1Oc1ccccc1	i	-0.1%	8.8	-11.6%	1.3%	-13.5%	.
CC(=O)N1CCN(C(=O)Cc2ccc(Nc3ncc(F)c(Nc4ccc(C(=O)Nc5ccccc5Cl)cc4)n3)cc2)CC1	.	.	-29.8*	.	?	.	?
Cc1ccc(NC(=O)N2CCCC(Cn3c(C4CC4)nc4cccnc43)C2)cc1 (centres undefined)	i	21.3%	-5.3	?	-5.8%	-11.7%	.
Cc1nc2ccccc2c(=O)n1-c1ccc(NC(=O)c2ccccc2[N+](=O)[O-])cc1	.	-2.3%	25.0	.	-7.1%	.	.
COc1cccc(Nc2cc(-c3cccs3)nc3c(C)noc23)c1	i	-20.1%[87.6 µM]	-25.2*	79.4µM*	7.6%[87.6 µM]	100µM*	?
COCC(=O)N[C@@H]1CNCC[C@@H]1c1nc(C)no1	i	7.9%	22.8	-2.8%	-1.9%	3.4%	.
CN[C@H](CC(C)C)C(=O)N[C@H]1C(=O)N[C@@H](CC(N)=O)C(=O)N[C@H]2C(=O)N[C@H]3C(=O)N[C@H](C(=O)N[C@H](C(=O)O)c4cc(O)cc(O)c4-c4cc3ccc4O)[C@H](O[C@H]3C[C@](C)(N)[C@@H](O)[C@H](C)O3)c3ccc(c(Cl)c3)Oc3cc2cc(c3O[C@@H]2O[C@H](CO)[C@@H](O)[C@H](O)[C@H]2O[C@H]2C[C@](C)(NCc3ccc(-c4ccc(Cl)cc4)cc3)[C@@H](O)[C@H](C)O2)Oc2ccc(cc2Cl)[C@H]1O	.	.	-32.5*	.	10.3%[23.9 µM]	.	?
CCOC(=O)c1ccc(NC(=O)CC2C(=O)N(c3ccccc3)C(=O)N2Cc2ccc(C)cc2)cc1 (centres undefined)	.	?	-39.8*	.	-17.9%	.	?
COc1ccc(N2CCN(CC(O)COc3c(OC)cccc3OC)CC2)cc1 (centres undefined)	.	51.2%	-45.8*	.	7.4%	.	-14.9%
Cc1c(C(=O)N(Cc2ccccc2F)C2CCS(=O)(=O)C2)oc2ccccc12 (centres undefined)	.	7.5%	-61.3*	.	-22.2%	.	-21.0%
CC1=C[C@@H](CNC(=O)Cn2cnnn2)[C@H](C(C)C)C[C@H]1Cc1nc2ccccc2[nH]1	i	-11.1%[87.6 µM]	3.7	-23.2%[138 µM]	-19.9%[87.6 µM]	?	.
COc1cc(OC)c(NC(=O)C2=C(C)C(=O)OC23CCCCCC3)cc1Cl	.	18.0%	-99.8*	.	1.8%	.	-13.0%
CCOC(=O)c1cnc2c(C)cc(C)cc2c1Nc1cccc(C(=O)O)c1	.	39.8%	-26.4*	.	-11.3%	.	?
CN(C)C(=O)N1C2CCC1CN(c1ccc(C(F)(F)F)cc1)C2	.	?	-26.5*	?	-11.0%	?	?
CC(C)NC(=O)N1Cc2[nH]cnc2C[C@H]1c1nc(-c2ccccc2)no1	i	114.4%[87.6 µM]	1.7	-28.3%[174 µM]	-4.4%[87.6 µM]	i	.
CC1=C[C@@H](CN2CCN(CCO)CC2)[C@H](C(C)C)C[C@H]1Cc1nnc(-c2ccc([N+](=O)[O-])cc2)o1	i	-35.0%	16.3	?	?	?	.
CCC(=O)N1CCC(C(NC(=O)c2ccccc2)C(=O)NCc2ccccc2)CC1 (centres undefined)	i	-12.4%	-2.7	-1.9%	7.9%	?	.
CN(C)[C@H]1CCCCN(C(=O)c2cnc3ccccn3c2=O)C1	i	18.8%	-34.5*	-21.4%	2.0%	-16.2%	17.5%
Cc1cc(F)ccc1OC1CNC1	.	0.5%[87.6 µM]	1.4	-9.2%[174 µM]	0.8%[87.6 µM]	-14.9%[230 µM]	.
O=c1cc(N2CCOCC2)oc2c(N3CCN(c4ccccn4)CC3)nccc12	i	5.8%[87.6 µM]	-20.8	?	-1.2%[87.6 µM]	?	.
COc1cc(C2c3c(oc4ccccc4c3=O)C(=O)N2c2nnc(C(C)C)s2)cc(OC)c1OC (centres undefined)	.	-1.2%	-26.3*	.	-6.8%	.	5.8%
CC(C)[C@@H](N)C(=O)N1CCC(Oc2ccccc2F)(C(=O)O)CC1	i	4.7%	14.4	-16.6%	2.6%	-7.4%	.
SMILES	FLuc inh	SNCA expr inhib	IP6K1 inhibitor	NIH3T3 tox	SNCA viab count	HEK293 tox	IP6K1 conf
Cc1ccc2nc(-c3ccco3)c(Nc3ccc4c(c3)OCCO4)n2c1	.	60.0%	-28.4*	.	-12.4%	.	15.9%
NC(=O)c1cccc(-c2cc(Nc3ccc(OC(F)(F)F)cc3)ncn2)c1	.	-11.7%	-25.3*	.	-24.5%	.	?
Cc1ccc(NCc2cccn2-c2nnc(N3CCC(C(=O)NCCc4ccc(Cl)cc4)CC3)s2)cc1	.	?	-25.2*	.	-8.0%	.	36.9%
O=C(Nc1ccc([C@H]2OCC(=O)N(Cc3ccc(F)cc3)[C@@H]2CO)cc1)c1ccccc1	i	-3.7%[87.6 µM]	-6.8	?	3.8%[87.6 µM]	?	.
CCc1nc2c(c(-c3ccc(O)cc3)n1)CN(Cc1ccc(C)cc1)CC2	i	2.8%	6.3	-27.0%	5.7%	?	.
Cc1cc(-n2c(C)nc3ccccc3c2=O)ccc1NC(=O)c1ccc(C)c([N+](=O)[O-])c1	.	11.1%	-25.2*	.	0.6%	.	4.1%
Cc1cccc(OCC2(CNCC(C)C)C[C@@H](O)[C@@H](O)C2)n1 (some centres undefined)	i	0.9%[87.6 µM]	2.8	-1.7%[138 µM]	8.9%[87.6 µM]	-6.9%[172 µM]	.
